# Test results reported in PubChem BioAssay (Tox21).
# Records with an inconclusive call do not appear. Values without a mark were called inactive. The source made the active and inactive calls. Calls come from the whole dose curve; as a rule, active = well fitted curve in the direction sought with a large enough effect in the repeat runs; inconclusive = weak or mixed curves; inactive = no such curve, though single readings can be large; an effect the other way counts as inactive or inconclusive.
# Target: Cytochrome P450 1A2 (Homo sapiens) (UniProt P05177)
# Sequence (P05177 whole entry, looked up): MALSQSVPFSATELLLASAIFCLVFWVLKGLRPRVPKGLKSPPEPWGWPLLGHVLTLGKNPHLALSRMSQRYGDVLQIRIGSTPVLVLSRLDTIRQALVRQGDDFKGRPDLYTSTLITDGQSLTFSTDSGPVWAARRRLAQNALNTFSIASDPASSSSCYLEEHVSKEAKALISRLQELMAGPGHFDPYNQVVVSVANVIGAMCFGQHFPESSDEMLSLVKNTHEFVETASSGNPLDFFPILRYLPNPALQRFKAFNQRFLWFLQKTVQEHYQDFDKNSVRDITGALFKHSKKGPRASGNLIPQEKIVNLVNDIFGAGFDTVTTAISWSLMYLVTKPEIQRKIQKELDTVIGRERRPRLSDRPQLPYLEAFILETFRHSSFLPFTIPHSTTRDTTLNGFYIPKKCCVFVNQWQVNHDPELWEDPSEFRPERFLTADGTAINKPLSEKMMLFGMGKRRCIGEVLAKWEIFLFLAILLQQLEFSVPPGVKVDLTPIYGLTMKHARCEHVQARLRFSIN
# Test: Cytochrome P450 Family 1 Subfamily A Member 2 (CYP1A2) small molecule antagonists: luciferase reporter qHTS assay (AID 1671199)
# Details: P450-Glo CYP1A2 enzyme, luciferin luminescence, 1 h; series mostly up to 115 µM; activity change, negative = inhibition: at the top concentration
# Method in brief: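 Enzymatic CYP1A2 assay, human, luminescent: 10 min compound–enzyme–substrate preincubation, 1 h NADPH-dependent turnover, 20 min detection step, room temperature throughout. Reduced light indicates lower CYP1A2 activity.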
# % is set by controls: 0 for no effect and ±100 for the full control effect; potency is the fitted concentration of half-maximal effect.
# Note: nearly all actives have a fitted effect of over 50% in size.
Compound,Potency,"activity change, negative = inhibition"
Cl[Si](Cl)(c1ccccc1)c1ccccc1,64.8 µM (active),
C=CC(=O)OCCOC(=O)C=C,,-10.1%
CCc1ccc(Br)cc1,,0.312%
CN1CCCCC1CCN1c2ccccc2Sc2ccc(S(C)=O)cc21 (centres undefined),,-9.49% [at 53 µM]
CCCCC/C=C\C/C=C\CCCCCCCC(=O)O,,-7.01%
[Cl][Pt-2]([Cl])([Cl])[Cl],35.7 µM (active),
Cc1cccc2cccnc12,44.5 µM (active),
Nc1cc(Cl)c(O)c(Cl)c1,39.9 µM (active),
COc1cc(C)ccc1O,39.9 µM (active),
Cc1cc(C(C)(C)C)cc(C)c1CC1=NCCN1,,-12.3% [at 53 µM]
CC(=O)c1ccc(C(C)=O)cc1,28.9 µM (active),
COC(=O)Nc1nc2ccc(C(=O)c3ccccc3)cc2[nH]1,12.9 µM (active),
Nc1ccc(C(=O)O)c(O)c1,,0.906% [at 53 µM]
Cc1c(C)c([N+](=O)[O-])c(C(C)(C)C)c([N+](=O)[O-])c1C,20 µM (active),
CCOC(=O)c1ccc(C2CCC(NC[C@H](O)COc3ccc(O)c(NS(C)(=O)=O)c3)CC2)cc1 (some centres undefined),,-10.4%
Cc1nc(-c2ccc(Cl)cc2)oc1COC(C)(C)C(=O)O,,-11.4% [at 53 µM]

# Target: Voltage-gated inwardly rectifying potassium channel KCNH2 (Homo sapiens) (UniProt Q12809)
# Sequence (Q12809 whole entry, looked up): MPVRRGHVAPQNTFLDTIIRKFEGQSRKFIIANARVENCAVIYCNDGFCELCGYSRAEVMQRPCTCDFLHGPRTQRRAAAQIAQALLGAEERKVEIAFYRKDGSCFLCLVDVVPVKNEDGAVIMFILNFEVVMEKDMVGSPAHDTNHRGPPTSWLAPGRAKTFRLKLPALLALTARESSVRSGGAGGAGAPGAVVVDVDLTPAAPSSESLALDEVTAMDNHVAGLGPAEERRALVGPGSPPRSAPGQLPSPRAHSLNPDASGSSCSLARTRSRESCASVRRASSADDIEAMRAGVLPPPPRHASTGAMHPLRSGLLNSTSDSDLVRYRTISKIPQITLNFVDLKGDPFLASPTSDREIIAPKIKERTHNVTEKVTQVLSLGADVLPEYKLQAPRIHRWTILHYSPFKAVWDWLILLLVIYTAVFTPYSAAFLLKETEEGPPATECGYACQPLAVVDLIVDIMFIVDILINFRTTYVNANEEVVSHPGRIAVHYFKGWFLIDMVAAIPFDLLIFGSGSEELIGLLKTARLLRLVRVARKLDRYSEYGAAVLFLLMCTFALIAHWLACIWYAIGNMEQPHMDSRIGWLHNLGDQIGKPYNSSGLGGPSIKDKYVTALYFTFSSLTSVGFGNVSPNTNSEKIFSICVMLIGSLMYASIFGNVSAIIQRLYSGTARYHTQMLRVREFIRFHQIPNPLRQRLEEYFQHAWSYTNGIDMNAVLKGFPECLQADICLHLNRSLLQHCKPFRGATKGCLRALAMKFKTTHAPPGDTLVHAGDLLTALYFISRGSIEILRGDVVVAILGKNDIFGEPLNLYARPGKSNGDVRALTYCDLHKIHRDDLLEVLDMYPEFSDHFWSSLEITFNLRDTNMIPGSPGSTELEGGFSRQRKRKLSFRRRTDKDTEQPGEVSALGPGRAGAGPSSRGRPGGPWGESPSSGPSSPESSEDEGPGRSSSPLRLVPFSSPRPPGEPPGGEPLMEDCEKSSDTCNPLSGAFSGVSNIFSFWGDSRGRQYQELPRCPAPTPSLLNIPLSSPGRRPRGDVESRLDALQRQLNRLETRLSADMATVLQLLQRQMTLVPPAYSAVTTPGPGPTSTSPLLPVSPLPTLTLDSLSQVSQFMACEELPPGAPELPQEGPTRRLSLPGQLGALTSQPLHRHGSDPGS
# Test: Human Ether-a-go-go-Related Gene (hERG) channel small molecule antagonists: fluorescence cell-based qHTS assay (AID 1671200);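 for activity change, negative = inhibition: hERG-expressing U2OS cells given a thallium stimulus after FluxOR II dye loading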
# Details: hERG-U2OS cells, FluxOR thallium flux fluorescence; series mostly up to 76.8 µM; activity change, negative = inhibition: at the top concentration
# Method in brief: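 U2OS cells expressing the channel were plated at 1000 cells/well, incubated overnight at 37 C, then loaded with FluxOR II thallium-sensitive dye for 1 h at room temperature in the dark, with a further 10 min at room temperature before stimulation.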
Compound,"activity change, negative = inhibition",Potency
CN(C)C(=O)COC(=O)Cc1ccc(OC(=O)c2ccc(N=C(N)N)cc2)cc1,3.68% [at 35.3 µM],
CC1=Nc2ccccc2C1(C)C,-19.4%,
CCCCCCCC,2.62%,
CC(CO)Oc1ccccc1 (centres undefined),3.67%,
CC(=O)CC(=O)Nc1ccc(S(=O)(=O)O)cc1,-0.602%,
Oc1ccccc1O,,inactive
NC(=S)NC(N)=S,1.01%,
CC1(C)CCC[C@]2(C)[C@H]3CC(=O)O[C@]3(C)CC[C@@H]12,,38.9 µM (active)
Cc1cc(C(C#N)c2ccc(Cl)cc2)c(Cl)cc1NC(=O)c1cc(I)cc(I)c1O (centres undefined),0.976% [at 35.3 µM],
CCCC(=O)OCCc1ccccc1,-2.02%,
O=C(O)c1cccc(C(F)(F)F)c1,-5.19%,
CCCCC/C=C\C/C=C\CCCCCCCC(=O)O,,inactive
CC(=O)c1ccc(C(C)=O)cc1,1.33%,
Nc1ccc(C(=O)O)c(O)c1,2.28% [at 35.3 µM],
Cc1nc(-c2ccc(Cl)cc2)oc1COC(C)(C)C(=O)O,8.51% [at 35.3 µM],

# Target: Cytochrome P450 3A4 (Homo sapiens) (UniProt P08684)
# Sequence (P08684 whole entry, looked up): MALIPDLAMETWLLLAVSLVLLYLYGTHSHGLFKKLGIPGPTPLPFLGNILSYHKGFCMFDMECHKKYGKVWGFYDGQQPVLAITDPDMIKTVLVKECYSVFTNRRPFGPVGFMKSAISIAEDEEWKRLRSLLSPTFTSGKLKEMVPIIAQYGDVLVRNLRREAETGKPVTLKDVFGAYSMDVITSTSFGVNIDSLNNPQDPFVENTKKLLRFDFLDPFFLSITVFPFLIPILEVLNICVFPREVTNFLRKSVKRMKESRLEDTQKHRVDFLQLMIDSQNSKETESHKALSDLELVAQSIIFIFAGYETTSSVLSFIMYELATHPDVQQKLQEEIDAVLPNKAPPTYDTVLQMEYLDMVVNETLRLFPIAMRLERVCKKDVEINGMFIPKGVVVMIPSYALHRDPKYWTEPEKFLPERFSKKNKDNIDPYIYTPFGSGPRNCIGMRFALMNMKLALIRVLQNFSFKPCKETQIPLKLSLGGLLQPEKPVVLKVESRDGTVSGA
# Test: Cytochrome P450 Family 3 Subfamily A Member 4 (CYP3A4) small molecule antagonists: luciferase reporter qHTS assay (AID 1671201)
# Details: P450-Glo CYP3A4 enzyme, luciferin luminescence, 1 h; series mostly up to 115 µM; activity change, negative = inhibition: at the top concentration
# Method in brief: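 P450-Glo CYP3A4 system with proluciferin substrate; compounds preincubated 10 min RT with enzyme-substrate mix, then NADPH regeneration added for 1 h RT. Detection reagent 20 min, luminescence read as relative luminescence units.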
Compound,"activity change, negative = inhibition",Potency
CN(C)C(=O)COC(=O)Cc1ccc(OC(=O)c2ccc(N=C(N)N)cc2)cc1,13.4% [at 52.9 µM],
Nc1ccc(NCCO)c([N+](=O)[O-])c1,,25.2 µM (active)
CC1=Nc2ccccc2C1(C)C,,63.4 µM (active)
CCCCCCCC,-18.4%,
CC(CO)Oc1ccccc1 (centres undefined),-7.17%,
CC(=O)CC(=O)Nc1ccc(S(=O)(=O)O)cc1,6.28%,
COC1=C(OC)C(=O)C(CCCCCCCCCCO)=C(C)C1=O,-23.8% [at 52.9 µM],
CC(=O)[C@H]1CC[C@H]2[C@@H]3CCC4=CC(=O)CC[C@]4(C)[C@H]3CC[C@]12C,,inactive
Oc1ccccc1O,,inactive
CC1(C)CCC[C@]2(C)[C@H]3CCO[C@]3(C)CC[C@@H]12,-15.7%,
Cc1ccc(-c2ccccc2)cc1,-0.419%,
OC12N=C(c3ccccc3)SC1Cc1cc(Cl)ccc12 (centres undefined),,31.7 µM (active)
CCn1c2ccccc2c2cc([N+](=O)[O-])ccc21,-27.6%,
O=C(/C=C/c1ccccc1)OC/C=C/c1ccccc1,54.3%,
NC(=S)NC(N)=S,3.86%,
Clc1nnc(Cl)c2ccccc12,7.54%,
CC1(C)CCC[C@]2(C)[C@H]3CC(=O)O[C@]3(C)CC[C@@H]12,,31.7 µM (active)
Cc1cc(C(C#N)c2ccc(Cl)cc2)c(Cl)cc1NC(=O)c1cc(I)cc(I)c1O (centres undefined),-8.6% [at 52.9 µM],
CCCC(=O)OCCc1ccccc1,16.1%,

Compound,"activity change, negative = inhibition",Potency
Cc1cc(-n2nc3ccc(Cl)cc3n2)c(O)c(C(C)(C)C)c1,0.445% [at 52.9 µM],
CCCNCCC,-20.5%,
O=C(O)c1cccc(C(F)(F)F)c1,33.2%,
Cl[Si](Cl)(c1ccccc1)c1ccccc1,,5.14 µM (active)
C=CC(=O)OCCOC(=O)C=C,0.434%,
CCc1ccc(Br)cc1,-0.225%,
CN1CCCCC1CCN1c2ccccc2Sc2ccc(S(C)=O)cc21 (centres undefined),10.3% [at 52.9 µM],
CCCCC/C=C\C/C=C\CCCCCCCC(=O)O,,39.9 µM (active)
[Cl][Pt-2]([Cl])([Cl])[Cl],12.6%,
Cc1cccc2cccnc12,3.22%,
Nc1cc(Cl)c(O)c(Cl)c1,,8.94 µM (active)
COc1cc(C)ccc1O,4.28%,
Cc1cc(C(C)(C)C)cc(C)c1CC1=NCCN1,1.21% [at 52.9 µM],
CC(=O)c1ccc(C(C)=O)cc1,8.5%,
COC(=O)Nc1nc2ccc(C(=O)c3ccccc3)cc2[nH]1,9.36% [at 52.9 µM],
Nc1ccc(C(=O)O)c(O)c1,9.63% [at 52.9 µM],
Cc1c(C)c([N+](=O)[O-])c(C(C)(C)C)c([N+](=O)[O-])c1C,48.2%,
CCOC(=O)c1ccc(C2CCC(NC[C@H](O)COc3ccc(O)c(NS(C)(=O)=O)c3)CC2)cc1 (some centres undefined),157%,
Cc1nc(-c2ccc(Cl)cc2)oc1COC(C)(C)C(=O)O,12.4% [at 52.9 µM],
